# CHO-K1 Ca ag: counter-screen for M1 agonists: effect in parental CHO-K1 cells. Fluo-8 calcium fluorescence; scaled to maximal ATP response, vehicle zero. activation, % at 3 µM. hit rate 0.48% among 360,000; in the data active = activation above about 15%;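 also: untransfected CHO-K1 host cells lacking M1 receptor as counterscreen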
# CHO-K1 Ca antag: M1 antagonist counterscreen hit in parental CHO-K1 cells | AID 602250 | inhibition, % at 3 µM | hit rate 0.6% among 360,000 | ATP-induced calcium, Fluo-8 fluorescence;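 active = inhibition above a per-plate cutoff, the plate's mean sample inhibition plus 3 SD, cut at about 24% in these data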;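 also: 0% = DMSO plus EC80 ATP and 100% = DMSO alone without ATP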
# CHO-K1 Ca PAM: nonselective calcium activators in parental CHO-K1 cells, primary screen, counter-screen for M1 PAM project, cell-based, Fluo-8 calcium fluorescence, full deck, 1536-well. hit rate 0.02% among 360,000. activation, % at 3 µM. ATP EC20; 0% at ATP EC20, 100% at ATP max. AID 602247, 2012;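 active = activation above the run cutoff, the mean activation of all test compounds plus 3 SD, cut at about 40% in these data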;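 also: peak over basal fluorescence ratio in a 140 s read after ATP addition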
# M1 ag: human M1 muscarinic receptor agonists, primary screen, Fluo-8 calcium fluorescence, CHO-K1 cells, HTS. Muscarinic acetylcholine receptor M1 (Homo sapiens), P11229. CHO-K1 hM1, agonist mode; 0% DMSO, 100% acetylcholine EC100. activation, % at 3 µM. hit rate 0.33% among 360,000. AID 588814, 2011;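 active = activation above the run's mean compound activation plus 3 SD, cut at about 16% in these data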;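 also: peak over basal fluorescence ratio within a 140 s kinetic read after compound addition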
# Target sequence (P11229 whole entry, looked up): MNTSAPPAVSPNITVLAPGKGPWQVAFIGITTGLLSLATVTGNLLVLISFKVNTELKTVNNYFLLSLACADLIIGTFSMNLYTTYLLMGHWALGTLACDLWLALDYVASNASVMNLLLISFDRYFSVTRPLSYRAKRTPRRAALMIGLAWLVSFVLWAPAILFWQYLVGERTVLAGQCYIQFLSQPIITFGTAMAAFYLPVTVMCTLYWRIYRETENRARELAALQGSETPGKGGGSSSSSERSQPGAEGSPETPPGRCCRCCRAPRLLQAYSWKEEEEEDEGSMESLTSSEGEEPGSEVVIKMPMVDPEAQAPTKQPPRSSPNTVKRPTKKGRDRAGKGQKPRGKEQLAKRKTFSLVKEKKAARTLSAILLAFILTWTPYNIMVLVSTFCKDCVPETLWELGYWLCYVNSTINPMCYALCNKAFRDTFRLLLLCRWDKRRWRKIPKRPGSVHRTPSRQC
# M1 antag: human M1 muscarinic receptor antagonists, primary screen, CHO-K1 cells, Fluo-8 calcium fluorescence, 1536-well; Muscarinic acetylcholine receptor M1 (Homo sapiens), P11229; CHO-K1 hM1, ACh EC80 antagonist; inhibition, % at 3 µM; hit rate 1.3% among 360,000; AID 588852, 2011;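 active = percent inhibition above its own plate's cutoff, namely the mean of that plate's compound wells plus 3 SD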;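 also: peak over basal fluorescence ratio during 140 s after agonist addition; 0% = ACh EC80 plus DMSO and 100% = DMSO alone without agonist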
# M1 PAM: human M1 muscarinic receptor positive allosteric modulators, primary screen, CHO-K1 cells, Fluo-8 calcium fluorescence, 1536-well; activation, % at 3 µM; hit rate 0.088% among 360,000; CHO-K1 hM1, ACh EC20; 0% = ACh EC20, 100% = maximal ACh; in the data active = activation above about 19%, passing the limit was not always enough
# * = called active by the depositor; . = no result given. Shown are actives, neighbours in structure and some others; about 2.4% of the full set was active somewhere.
SMILES,CHO-K1 Ca ag,CHO-K1 Ca antag,CHO-K1 Ca PAM,M1 ag,M1 antag,M1 PAM
O=Cc1cc([N+](=O)[O-])ccc1N1CCN(Cc2ccc3c(c2)OCO3)CC1,10,-10,-7,-6,35*,-30
Cc1nnc2ccc(-c3ccc(NS(=O)(=O)c4ccc(Cl)s4)cc3)nn12,3,-18,12,-2,8,-3
CCN1CCN(C(=O)c2cc(COc3ccc4ncccc4c3)on2)CC1,11,-4,14,3,10,-2
Cc1cc(C)n(CC(=O)c2cccc([N+](=O)[O-])c2)n1,17*,0,9,-6,-10,9
CCOc1cc(C(=O)NC(CC(=O)O)c2ccc(OC3CCCC3)cc2)cc(OCC)c1OCC (stereo unspecified),3,32*,2,-5,-16,10
COc1cccc(C(=O)C2CCCN(Cc3cccc(-n4nc(C)cc4C)c3)C2)c1 (stereo unspecified),1,1,2,-10,60*,-30
Cc1ccccc1CCN1CCCC(CN(C)C(=O)C(=O)c2ccco2)C1 (stereo unspecified),0,-1,-11,-7,29,-13
Cc1cc2c3c([nH]c2cc1S(=O)(=O)NCc1ccc(CN2CCCCCC2)o1)CCCC3=O,-1,-11,7,-5,85*,-21
CCCCCCC[C@@H](C/C=C/CCC(=O)N(C)C/C(=C/Cl)C/C(=C\C(=O)N1CC(OC)=CC1=O)OC)OC,2,-4,1,-4,33*,-11
Cc1ccc(NC(=O)N2CCN(C/C=C/c3ccccc3)CC2)cc1,0,0,11,-10,-10,6
COc1ccc(CCNC(=O)Cn2cnc3sc(C)c(-c4ccc(F)cc4)c3c2=O)cc1OC,6,-12,2,18*,4,1
O=C(Nc1ccccc1)N1CCN(c2nc(-c3ccccc3)ns2)CC1,10,18,-25,3,32*,-17
O=C(O)c1cccc2c1-c1ccccc1/C2=N\Nc1ccccc1,0,-17,8,-3,-11,9
O=C(NCc1ccc(F)cc1)C(=O)NCC1CCCN1S(=O)(=O)c1ccccc1 (stereo unspecified),0,21,10,-2,-10,14
c1ccc(CCCNc2ncnc3nc[nH]c23)cc1,8,-2,16,21*,2,-5
CCOC(=O)[C@]12CCCC=C1N(Cc1ccc(Cl)cc1Cl)C(=O)[C@H](CC(=O)NCC1CCCCC1)C2,0,0,-5,.,.,.
O=C(CCCCCn1c(=S)[nH]c2ccc(N3CCOCC3)cc2c1=O)NC1CCN(Cc2ccccc2)CC1,0,4,-8,-9,50*,-26
CC1CC(C)CN(c2ccc(-n3cnnn3)cc2[N+](=O)[O-])C1 (stereo unspecified),0,-10,19,-5,-11,4
CC(NC(=O)C1CCN(S(=O)(=O)c2cc([N+](=O)[O-])ccc2Cl)CC1)c1ccccc1 (stereo unspecified),2,5,21,-4,3,3
Nc1nonc1-n1nnc(C(=O)N/N=C/c2ccco2)c1-c1ccccc1,2,-16,13,22*,-6,15
CCN(CC)c1ccc2cc(-c3nnc(-c4ccccc4)o3)c(=O)oc2c1,28*,23,4,108*,15*,-20
Cn1ccc2c(N3c4ccccc4CCc4ccccc43)cc3c(c21)C1CCC3C1 (stereo unspecified),0,9,6,-12,37*,-16
O=C(CCN1C(=O)c2ccccc2S1(=O)=O)NCc1ccc(F)cc1,0,-2,4,-7,-9,4
Cc1cc(F)ccc1-c1cc(C(=O)NCc2ccc(C(F)(F)F)cc2)[nH]n1,16*,3,26,32*,9,1
CC[C@@H]1CCC[C@@H](O)[C@@H](C)C(=O)O[C@H](C)[C@@H](C)C/C=C(C)/C(OC)=C\C(=O)N(C)C([C@@H](C)CC)C(=O)N(C)[C@@H](C(C)C)C(=O)N(C)[C@@H](COC)C(=O)N2CCC[C@H]2C(=O)N(C)[C@@H](C(C)C)C(=O)N2CCC[C@H]2C(=O)O1 (stereo partly specified),12,0,-1,4,13,-9
COc1ccc(C(=O)C2CCN(C(=S)NCCc3ccccc3)CC2)cc1,6,-19,23,-3,-1,7
CC(OC(=O)Cc1ccc(Br)cc1)C(=O)NC1CCCCC1C (stereo unspecified),0,-1,3,-2,-4,6
